Source: PubChem BioAssay
Shown are actives, neighbours in structure and some others; about 18% of the full set was active somewhere.
HepG2 tox = kills HepG2 cells in TGF-b inhibitor counter-screen; HepG2 CAGA-GFP viability, ATP luminescence, 18 h; 410,000 tested, 0.76% active; Potency, µM (series often up to 46.1 µM), for inactives: at the highest dose activity change, negative = cytotoxicity, hits mostly cytotoxic; AID 588856; also: potency is read from the fitted curve at half-maximal effect
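CellTiter-Glo luminescence gave cytotoxicity after 18 hours at 37 degrees C. The cells were HepG2 CAGA-GFP in 1% FBS DMEM, stimulated with 500 pg/mL TGF-beta after compound addition. %Activity was normalised to no-cell wells (complete cell-killing) and DMSO (no toxicity), and curves were fitted and classified.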
TDP1 inh = blocks human tyrosyl-DNA phosphodiesterase 1; Potency, µM (top dose mostly 130 µM), inactives show at the highest dose activity change, negative = inhibition, hits mostly inhibitors; recombinant TDP1, AlphaScreen DNA substrate cleavage; 350,000 tested, 0.28% active; AID 485290; Q9NUW8; also: potency is read from the fitted curve at half-maximal effect; % is scaled to controls: 0 for no effect and ±100 for the full control effect; nearly all actives have a fitted effect of over 40% in size
Target sequence (Q9NUW8 whole entry, looked up): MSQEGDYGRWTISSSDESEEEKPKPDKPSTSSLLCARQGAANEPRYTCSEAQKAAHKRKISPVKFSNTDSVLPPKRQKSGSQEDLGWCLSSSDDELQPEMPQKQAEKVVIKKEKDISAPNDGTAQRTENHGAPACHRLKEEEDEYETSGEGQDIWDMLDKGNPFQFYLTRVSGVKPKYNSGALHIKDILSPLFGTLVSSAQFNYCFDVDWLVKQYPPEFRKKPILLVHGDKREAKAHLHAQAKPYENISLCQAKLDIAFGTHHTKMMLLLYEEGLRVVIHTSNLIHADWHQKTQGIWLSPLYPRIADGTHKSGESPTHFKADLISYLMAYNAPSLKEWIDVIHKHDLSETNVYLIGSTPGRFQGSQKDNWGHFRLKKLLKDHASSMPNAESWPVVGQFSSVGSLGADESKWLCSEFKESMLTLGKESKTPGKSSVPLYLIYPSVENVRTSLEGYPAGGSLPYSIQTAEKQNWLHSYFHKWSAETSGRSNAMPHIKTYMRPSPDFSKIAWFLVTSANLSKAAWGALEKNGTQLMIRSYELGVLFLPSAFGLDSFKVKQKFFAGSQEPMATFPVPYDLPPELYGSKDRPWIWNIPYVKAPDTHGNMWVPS
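Recombinant E. coli-expressed Tdp1 (1 nM) preincubated with compound 15 min at RT, then 5'-biotin/3'-phosphotyrosine-FITC DNA substrate (15 nM) added for 5 min. AlphaScreen beads (10 ug/ml) added, 10 min RT; tyrosine-FITC cleavage read as signal loss.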
TGFb SMAD3 inh = inhibitors of TGF-b signaling; HepG2 CAGA-GFP TGF-b/SMAD3 reporter, GFP fluorescence, 18 h; TGF-beta stimulated, 500 pg/mL final; Potency, µM (series often up to 46.1 µM), without a hit: at the highest dose activity, negative = inhibition, hits mostly inhibitors; 410,000 tested, 1.2% active; also: potency is read from the fitted curve at half-maximal effect; % is scaled to controls: 0 for no effect and ±100 for the full control effect; nearly all actives have a fitted effect of over 65% in size
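Read-out: total well GFP (ex488/em500-530) summed from mean per-cell fluorescence. Cells: HEPG2 CAGA-GFP, 1% FBS DMEM, 18 h at 37 degrees C with 500 pg/mL final TGF-beta. Unstimulated wells served as the full-inhibition control; stimulated DMSO wells = 0%.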
TDP1 cell CPT = DT40-hTDP1 cell growth loss with CPT | chicken DT40 Tdp1-/-;hTDP1 cells + 20 nM CPT, ATP luminescence, 48 h | Potency, µM (series often up to 46.2 µM), for the others: at the top dose activity change, negative = growth inhibition, usual class: inhibitors | 420,000 tested, 12% active; also: potency is read from the fitted curve at half-maximal effect; % is scaled to controls: 0 for no effect and ±100 for the full control effect; nearly all actives have a fitted effect of over 55% in size
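Chicken DT40 Tdp1-/- cells stably complemented with human TDP1 were seeded at 400 cells/well in medium containing 20 nM camptothecin, exposed to pin-transferred compounds, and grown at 37 °C for at least 48 hr. Viability was read as ATP luminescence.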
IL1B secr inh = blocks inflammasome-driven IL-1 beta release. THP-1 LPS/ATP IL-1B secretion, AlphaLISA, 16 h; stronger effect = lower value. activity change, % at 57.5 µM. 360,000 tested, 4.7% active. AID 743279; in the data active = activity change below about -50%; inconclusive = mostly about -30% to -49%; also: % is scaled to controls: 0 for no effect and ±100 for the full control effect
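Secreted IL-1B measured by AlphaLISA bead assay after 16 h compound exposure of THP-1 cells; compounds (final up to 57.5 uM) added 1 h before LPS (250 ng/mL) and ATP (1.25 mM) stimulation; lower signal means less secretion.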
TDP1 cell noCPT = qHTS for Inhibitors of human tyrosyl-DNA phosphodiesterase 1 (TDP1): qHTS in cells in absence of CPT; Potency, µM (top dose mostly 46.2 µM), inactives show at the highest dose activity change, negative = growth inhibition, actives largely listed as inhibitors; 420,000 tested, 15% active; DT40 Tdp1-/- hTDP1 cells, no CPT, ATP luminescence, 48 h; also: potency is read from the fitted curve at half-maximal effect; % is scaled to controls: 0 for no effect and ±100 for the full control effect; nearly all actives have a fitted effect of over 55% in size
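Chicken DT40 Tdp1-/- cells stably complemented with human TDP1 were seeded at 400 cells/well with DMSO in place of 20 nM camptothecin. After compound pinning, cells grew at least 48 hr at 37 °C; viability read by CellTiter-Glo luminescence.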
* hit, by the source's call; ? = inconclusive; / = not tested or not shown; ! = a repeat was not active; [ ] = dose if it differs, or a comment. Unless noted, calls follow the shape of the dose curve; as a rule, active = well fitted curve in the direction sought with a large enough effect; inconclusive = small, poorly fitted or top-dose-only effect, or another doubt; inactive = no such curve, though single readings can be large; an effect the other way counts as inactive or inconclusive.

SMILES	HepG2 tox	TDP1 inh	TGFb SMAD3 inh	TDP1 cell CPT	IL1B secr inh	TDP1 cell noCPT
O=[N+]([O-])c1ccc(S(=O)(=O)Nc2ccc(-c3csc(-c4ccccc4)n3)cc2)cc1	/	9%	/	/	/	/
COc1cccc(/C=N/NC(=S)Nc2cccnc2)c1	-12%	0%	-15%	2.3µM*	-6	4.6µM*
Cc1ccc2c(c1)N(C(=O)CCC(=O)NCc1cccc(F)c1)CC(C)O2 (stereo not drawn)	-6%	6%	0%	?	/	?
CC(C)C1C(=O)Nc2ccc(S(=O)(=O)NCc3ccc(Cl)cc3)cc21 (stereo not drawn)	-29%	6%	-9%	23µM*	/	16µM*
COc1ccc(OC)c(NC(=O)NC2CCCc3ccccc32)c1 (stereo not drawn)	-15%	5%	-20%	-26%	3	0%
CCC1Oc2ccccc2N(CC(=O)N2CC(C)CC(C)C2)C1=O (stereo not drawn)	2%	/	-11%	-21%	-21	?
Cn1c(=O)[nH]c(=O)c2c1nc(CN1CCN(c3ccccc3)CC1)n2Cc1c(F)cccc1Cl	-9%	-1%	9%	?	/	?
Cc1[nH]c2ccc(C(=O)N3CCCC3)cc2c1C	4%	4%	17%	20%	-8	-1%
CCCCc1ccc(C(=O)N/C(=C\c2ccc(C)cc2)C(=O)NC2CCCCC2)cc1	-23%	4%[12.3 µM]	-21%	9.2µM*	/	15µM*
CCOc1ccc(N(CC(=O)Nc2ccc(C)cc2)S(=O)(=O)c2c(C)noc2C)cc1	-3%	-1%	11%	?	-11	-27%
Cc1ccc(NC(=O)c2ncn(CCCN(CCCn3cnc(C(=O)Nc4ccc(C)c(C)c4)n3)Cc3ccc4[nH]ccc4c3)n2)cc1C	-28%	/	-28%	?	8	15µM*
CCN(CC)C(=O)COc1ccc2c3c(c(=O)oc2c1)CCCC3	-3%	/	2%	-9%	-19	-23%
Cc1ccc(NC(=O)c2ccc(Cl)cc2[N+](=O)[O-])nc1	-1%	3%	-12%	3.3µM*	37	3.3µM*
c1cc(-c2ccsc2)n2cnnc2c1	-2%	/	0%	-10%	13	-3%
COC(=O)c1cccc(CSc2nc3ccccc3[nH]2)c1	-27%	1%	-11%	?	3	16µM*
O=C(O)c1ccccc1C(=O)Nc1ccc(Oc2ccc3ccccc3c2)cc1	-11%	9%	0%	11%	19	-23%
Cc1cccc(C(=O)Nc2cccc3c2CCCC3)c1	7%	/	-20%	18µM*	-5	9.2µM*
Oc1c(Cl)cc(Cl)cc1/C=N/NC(=S)NC1CC2C=CC1C2 (stereo not drawn)	-64%	6%	?	?	-13	12µM*
CCCc1ccc(Oc2c(-c3ccc(O)c(C)c3O)n[nH]c2C)cc1	-99%	6%	?	-18%	6	?
Cc1c(C(=O)NN2CCCCC2)nn(-c2ccc(Cl)cc2Cl)c1-c1ccc(I)cc1	/	7%	/	?	/	30µM*
C[C@@H]1CCCCO[C@H](CN(C)C(=O)Nc2cccc3ccccc23)[C@@H](C)CN([C@H](C)CO)C(=O)c2cc(NC(=O)c3ccccc3)ccc2O1	-26%	/	-6%	4.6µM*	-25	3.7µM*
Cc1ccc(OCC(=O)N2CCC3(CC2)CC(=O)c2ccccc2O3)cc1	-1%	-9%[0.505 µM]	-18%	21µM*	-2	13µM*
Cc1cccc(C(=O)Nc2ccc(N3CCC(CCN4CCOCC4)CC3)c(C(=O)O)c2)c1	2%	25µM*	3%	1%	/	-13%
COc1cc2c(cc1OC)C(C)=NC1(CCCCC1)C2	10%	0%	-3%	2%	-13	-3%
CC(C)(C)OC(=O)N(CCc1ccccc1)Cc1ccc(OCc2cccc(NC(=O)C3CCC3)c2)cc1	-19%	/	-21%	21µM*	0	15µM*
SMILES	HepG2 tox	TDP1 inh	TGFb SMAD3 inh	TDP1 cell CPT	IL1B secr inh	TDP1 cell noCPT
CC(=O)c1c(CSc2ccccc2)oc2ccc(O)c(CN(C)C)c12	-33%	/	-22%	23µM*	-85*	?
COc1ccc(/C=N\NC(=O)c2ccccc2OC)cc1COc1c(F)c(F)c(F)c(F)c1F	-24%	0%	?	-5%	-2	-21%
CCCN(CCC)c1nc(N)c(C#N)c(CC#N)c1C#N	-7%	10%	?	15µM*	25	23µM*
O=C(NC1CC1)C1CC(=O)N(c2cccc(Cl)c2Cl)C1 (stereo not drawn)	9%	4%	-3%	-9%	-3	1%
Cc1ccc(C)c(N2CCN(CCCNC(=O)c3cnn(-c4cccc(Cl)c4)c3C3CCN(C(=O)OC(C)(C)C)CC3)CC2)c1	8%	5%	?	4.6µM*	/	5.8µM*
CCCCOC(=O)c1ccc(NC(=O)c2cc(=O)c3ccccc3o2)cc1	-4%	7%	-2%	?	/	?
O=C(COC(=O)c1ccc(O)cc1)Nc1ccccc1-c1ccccc1	-16%	6%	13%	?	10	21µM*
COc1cccc(COCCN2CCN(S(=O)(=O)c3ccccc3)CCC2=O)c1	0%	9%	0%	/	/	/
COc1cc2ccccc2cc1C(=O)N(CCN(C)C)c1nc2c(OC)ccc(OC)c2s1	-101%	15%	?	?	-53*	?
Cc1ccc(C)c(N2CCN(CCCNC(=O)c3cnn(-c4ccc(F)cc4)c3C3CCN(C(=O)OC(C)(C)C)CC3)CC2)c1	-17%	10%	-24%	4.1µM*	/	3.3µM*
CC(/C=N/n1c(-c2ccc(Cl)cc2)n[nH]c1=S)=C\c1ccco1	-7%	5%	-20%	?	3	?
CCOC(=O)c1cnc(SCc2nc(N)nc(Nc3ccc(F)cc3)n2)nc1N	-13%	2%	-2%	?	-12	?
CCN(CC)S(=O)(=O)c1cccc(C(=O)Nc2ccc(Cl)cn2)c1	-31%	5%	-2%	?	18	?
O=C(NCCOc1cccnc1)C1CCC(=O)N(Cc2ccccc2F)C1 (stereo not drawn)	-13%	4%[56.1 µM]	-12%	0%	3	31%
O=S(=O)(c1ccccc1)N1CCN(c2nc(-c3cccnc3)nc3ccccc23)CC1	-14%	7%	-2%	?	43	21µM*
O=C(CSc1nc2ccccc2c(=O)n1CCCN1CCOCC1)c1c[nH]c2ccccc12	-2%	8%	-11%	?	-110*	?
